Results reported in the supplement of paper PMC10849652.
The full data set covers some 8,800 targets. This sample favours those with a hit. About 0.5% of all pairs of compound and target were hits. Values without a mark were called inactive.

Key:
Assay in all cases: log2 fold change, soluble protein after heating vs DMSO (PISA); higher = thermal stabilisation; K562 lysate, 10 uM; active = over 0.2 and 3.5 SD of the protein, either way, in both replicates (recomputed)
alvocidib = compound: CN1CC[C@H](c2c(O)cc(O)c3c(=O)cc(-c4ccccc4Cl)oc23)[C@H](O)C1 [alvocidib]
Procedure, shortened: (§1)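 The values are log-two fold changes in thermal stability compared with solvent controls and come from duplicates. They were obtained by TMTpro 16plex LC-MS/MS, with channel sums equalised, on the supernatant after 21,000xg for 90 min. That supernatant came from crude K562 extract at 1 mg/mL protein treated with 10 μM compound for 30 min, heated for 3 min across 48°C-58°C, pooled and brought to 0.5% NP-40 at 4°C.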

Tubastatin A = compound: CN1CCc2c(c3ccccc3n2Cc2ccc(C(=O)NO)cc2)C1 [Tubastatin A]
Procedure, shortened: as §1

[1] = compound: CNC(=O)C1=CC=CC=C1NC2=NC(=NC=C2Cl)NC3=C(C=C(C=C3)N4CCOCC4)OC
Procedure, shortened: as §1

defactinib = compound: CNC(=O)c1ccc(Nc2ncc(C(F)(F)F)c(NCc3nccnc3N(C)S(C)(=O)=O)n2)cc1 [defactinib]
Procedure, shortened: as §1

[2] = compound: CNc1nc(-c2ccc3c(N)n[nH]c3c2)cc(N2C[C@@H](C(=O)NC3CCCCC3)CC[C@H]2C)n1
Procedure, shortened: as §1

encorafenib = compound: COC(=O)N[C@@H](C)CNc1nccc(-c2cn(C(C)C)nc2-c2cc(Cl)cc(NS(C)(=O)=O)c2F)n1 [encorafenib]
Procedure, shortened: as §1

[3] = compound: COC(=O)[C@H](CCSC)NC(=O)C1=C(C=C(C=C1)NC[C@H](CS)N)C2=CC=CC=C2
Procedure, shortened: as §1

alisertib = compound: COc1cc(Nc2ncc3c(n2)-c2ccc(Cl)cc2C(c2c(F)cccc2OC)=NC3)ccc1C(=O)O [alisertib]
Procedure, shortened: as §1

[4] = compound: COc1cc2nc(-c3cc(F)ccc3O)nc(N[C@@H]3CNC[C@H]3C(C)(C)O)c2cc1OC
Procedure, shortened: as §1

gefitinib = compound: COc1cc2ncnc(Nc3ccc(F)c(Cl)c3)c2cc1OCCCN1CCOCC1 [gefitinib]
Procedure, shortened: as §1

lapatinib = compound: CS(=O)(=O)CCNCc1ccc(-c2ccc3ncnc(Nc4ccc(OCc5cccc(F)c5)c(Cl)c4)c3c2)o1 [lapatinib]
Procedure, shortened: as §1

pictilisib = compound: CS(=O)(=O)N1CCN(Cc2cc3nc(-c4cccc5[nH]ncc45)nc(N4CCOCC4)c3s2)CC1 [pictilisib]
Procedure, shortened: as §1

crizotinib = compound: C[C@@H](Oc1cc(-c2cnn(C3CCNCC3)c2)cnc1N)c1c(Cl)ccc(F)c1Cl [crizotinib]
Procedure, shortened: as §1

[5] = compound: C[C@H](C1=CC=C(C=C1)C(=O)NC2=C3C=CNC3=NC=C2)N
Procedure, shortened: as §1

duvelisib = compound: C[C@H](Nc1ncnc2nc[nH]c12)c1cc2cccc(Cl)c2c(=O)n1-c1ccccc1 [duvelisib]
Procedure, shortened: as §1

gandotinib = compound: Cc1cc(Nc2cc(CN3CCOCC3)c3nc(C)c(Cc4ccc(Cl)cc4F)n3n2)n[nH]1 [gandotinib]
Procedure, shortened: as §1

tozasertib = compound: Cc1cc(Nc2cc(N3CCN(C)CC3)nc(Sc3ccc(NC(=O)C4CC4)cc3)n2)n[nH]1 [tozasertib]
Procedure, shortened: as §1

doramapimod = compound: Cc1ccc(-n2nc(C(C)(C)C)cc2NC(=O)Nc2ccc(OCCN3CCOCC3)c3ccccc23)cc1 [doramapimod]
Procedure, shortened: as §1

bafetinib = compound: Cc1ccc(NC(=O)c2ccc(CN3CC[C@H](N(C)C)C3)c(C(F)(F)F)c2)cc1Nc1nccc(-c2cncnc2)n1 [bafetinib]
Procedure, shortened: as §1

[6] = compound: Cc1cccc(CC(=O)N2CCc3c2ccc(-c2cn(C)c4ncnc(N)c24)c3F)n1
Procedure, shortened: as §1

Sequence of UniProt O75376 (O75376 whole entry, looked up): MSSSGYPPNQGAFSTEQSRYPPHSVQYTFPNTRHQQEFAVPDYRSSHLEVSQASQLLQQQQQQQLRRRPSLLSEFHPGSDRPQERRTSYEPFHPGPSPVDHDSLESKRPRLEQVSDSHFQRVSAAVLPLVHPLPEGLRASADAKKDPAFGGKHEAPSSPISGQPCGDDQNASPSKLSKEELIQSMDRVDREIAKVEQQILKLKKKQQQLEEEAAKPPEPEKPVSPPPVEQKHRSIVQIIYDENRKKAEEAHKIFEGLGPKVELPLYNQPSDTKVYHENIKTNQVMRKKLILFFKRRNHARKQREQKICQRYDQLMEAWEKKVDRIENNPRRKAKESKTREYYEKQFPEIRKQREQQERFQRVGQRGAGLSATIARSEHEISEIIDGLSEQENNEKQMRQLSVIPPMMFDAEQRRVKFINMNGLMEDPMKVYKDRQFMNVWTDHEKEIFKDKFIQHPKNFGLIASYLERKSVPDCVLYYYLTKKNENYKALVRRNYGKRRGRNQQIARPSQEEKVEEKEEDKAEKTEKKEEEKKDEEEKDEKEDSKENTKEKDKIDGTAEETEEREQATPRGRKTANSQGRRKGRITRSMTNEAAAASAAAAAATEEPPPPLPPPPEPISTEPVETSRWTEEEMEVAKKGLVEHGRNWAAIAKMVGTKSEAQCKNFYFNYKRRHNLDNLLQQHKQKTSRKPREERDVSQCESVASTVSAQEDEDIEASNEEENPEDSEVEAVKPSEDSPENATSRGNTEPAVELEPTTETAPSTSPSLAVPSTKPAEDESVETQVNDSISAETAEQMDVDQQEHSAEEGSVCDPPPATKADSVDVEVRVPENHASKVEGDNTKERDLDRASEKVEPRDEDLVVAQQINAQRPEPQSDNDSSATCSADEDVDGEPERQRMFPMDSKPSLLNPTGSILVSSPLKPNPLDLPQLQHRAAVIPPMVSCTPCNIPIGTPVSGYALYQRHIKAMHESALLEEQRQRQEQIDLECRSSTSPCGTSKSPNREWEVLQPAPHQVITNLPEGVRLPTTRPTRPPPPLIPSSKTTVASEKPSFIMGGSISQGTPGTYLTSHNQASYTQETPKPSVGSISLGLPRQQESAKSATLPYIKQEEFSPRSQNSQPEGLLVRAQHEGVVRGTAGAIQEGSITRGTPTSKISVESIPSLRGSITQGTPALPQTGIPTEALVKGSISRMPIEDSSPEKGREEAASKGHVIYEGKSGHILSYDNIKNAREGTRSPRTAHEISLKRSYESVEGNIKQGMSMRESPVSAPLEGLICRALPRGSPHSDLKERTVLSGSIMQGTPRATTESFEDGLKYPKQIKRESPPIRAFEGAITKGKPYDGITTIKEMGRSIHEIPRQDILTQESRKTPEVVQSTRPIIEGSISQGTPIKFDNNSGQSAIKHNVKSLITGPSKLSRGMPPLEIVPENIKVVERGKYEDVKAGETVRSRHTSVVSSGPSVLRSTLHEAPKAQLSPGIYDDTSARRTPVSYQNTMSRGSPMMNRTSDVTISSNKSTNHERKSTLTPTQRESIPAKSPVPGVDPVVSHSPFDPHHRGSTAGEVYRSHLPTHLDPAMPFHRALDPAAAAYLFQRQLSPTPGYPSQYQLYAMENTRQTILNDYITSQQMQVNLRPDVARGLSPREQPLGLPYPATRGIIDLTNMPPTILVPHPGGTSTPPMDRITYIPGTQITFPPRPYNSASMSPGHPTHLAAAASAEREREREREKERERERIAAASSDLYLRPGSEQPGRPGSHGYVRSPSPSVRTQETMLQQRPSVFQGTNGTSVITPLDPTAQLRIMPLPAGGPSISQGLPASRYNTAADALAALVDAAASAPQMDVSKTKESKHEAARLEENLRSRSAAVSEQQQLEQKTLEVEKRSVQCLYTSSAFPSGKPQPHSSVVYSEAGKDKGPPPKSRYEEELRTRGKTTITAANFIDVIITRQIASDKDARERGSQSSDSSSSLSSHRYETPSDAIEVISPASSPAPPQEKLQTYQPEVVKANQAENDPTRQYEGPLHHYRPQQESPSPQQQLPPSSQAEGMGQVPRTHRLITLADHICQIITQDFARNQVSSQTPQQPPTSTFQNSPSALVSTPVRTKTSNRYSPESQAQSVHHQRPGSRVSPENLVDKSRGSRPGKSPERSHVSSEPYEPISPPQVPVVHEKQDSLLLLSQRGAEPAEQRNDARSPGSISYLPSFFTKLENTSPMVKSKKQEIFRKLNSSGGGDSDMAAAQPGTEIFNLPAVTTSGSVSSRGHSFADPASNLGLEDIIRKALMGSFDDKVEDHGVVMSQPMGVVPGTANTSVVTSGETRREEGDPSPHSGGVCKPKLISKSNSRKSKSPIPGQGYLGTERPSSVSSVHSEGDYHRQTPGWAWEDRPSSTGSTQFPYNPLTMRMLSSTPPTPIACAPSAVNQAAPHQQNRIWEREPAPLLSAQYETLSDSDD
Sequence of UniProt Q9NZJ9 (Q9NZJ9 whole entry, looked up): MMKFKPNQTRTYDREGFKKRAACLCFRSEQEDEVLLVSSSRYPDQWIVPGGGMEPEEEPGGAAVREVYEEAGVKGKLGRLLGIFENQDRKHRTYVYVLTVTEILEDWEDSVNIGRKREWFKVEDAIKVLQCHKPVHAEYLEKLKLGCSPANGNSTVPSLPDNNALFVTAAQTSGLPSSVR
Sequence of UniProt Q9BTC8 (Q9BTC8 whole entry, looked up): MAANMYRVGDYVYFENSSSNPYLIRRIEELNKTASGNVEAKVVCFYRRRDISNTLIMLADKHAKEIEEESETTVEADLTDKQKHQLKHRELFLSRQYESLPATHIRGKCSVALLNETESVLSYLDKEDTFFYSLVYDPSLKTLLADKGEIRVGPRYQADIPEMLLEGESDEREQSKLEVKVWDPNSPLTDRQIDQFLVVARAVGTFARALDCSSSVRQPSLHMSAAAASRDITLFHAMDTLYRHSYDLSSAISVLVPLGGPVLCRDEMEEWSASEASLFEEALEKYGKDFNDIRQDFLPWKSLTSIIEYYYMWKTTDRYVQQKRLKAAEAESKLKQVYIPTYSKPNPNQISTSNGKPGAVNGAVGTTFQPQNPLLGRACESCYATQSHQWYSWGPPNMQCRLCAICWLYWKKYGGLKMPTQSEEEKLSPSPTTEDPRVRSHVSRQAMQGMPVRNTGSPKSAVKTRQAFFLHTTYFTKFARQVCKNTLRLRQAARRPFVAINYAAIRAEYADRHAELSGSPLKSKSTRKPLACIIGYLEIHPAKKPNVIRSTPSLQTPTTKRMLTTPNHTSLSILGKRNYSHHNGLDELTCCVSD
Sequence of UniProt P08651 (P08651 whole entry, looked up): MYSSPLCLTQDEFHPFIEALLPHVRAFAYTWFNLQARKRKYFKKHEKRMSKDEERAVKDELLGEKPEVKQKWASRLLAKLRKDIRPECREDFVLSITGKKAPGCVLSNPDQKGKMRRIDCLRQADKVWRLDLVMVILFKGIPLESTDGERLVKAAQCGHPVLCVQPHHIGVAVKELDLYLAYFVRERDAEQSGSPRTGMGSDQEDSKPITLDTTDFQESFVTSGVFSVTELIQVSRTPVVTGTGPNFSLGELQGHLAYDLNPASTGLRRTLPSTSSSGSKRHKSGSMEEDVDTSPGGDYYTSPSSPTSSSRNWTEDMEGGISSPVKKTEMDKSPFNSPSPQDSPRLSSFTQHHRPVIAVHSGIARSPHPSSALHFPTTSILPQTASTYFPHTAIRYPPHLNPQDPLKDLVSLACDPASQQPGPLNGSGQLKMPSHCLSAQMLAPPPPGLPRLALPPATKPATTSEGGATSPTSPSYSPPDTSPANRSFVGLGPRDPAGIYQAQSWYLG
Sequence of UniProt Q9H3P2 (Q9H3P2 whole entry, looked up): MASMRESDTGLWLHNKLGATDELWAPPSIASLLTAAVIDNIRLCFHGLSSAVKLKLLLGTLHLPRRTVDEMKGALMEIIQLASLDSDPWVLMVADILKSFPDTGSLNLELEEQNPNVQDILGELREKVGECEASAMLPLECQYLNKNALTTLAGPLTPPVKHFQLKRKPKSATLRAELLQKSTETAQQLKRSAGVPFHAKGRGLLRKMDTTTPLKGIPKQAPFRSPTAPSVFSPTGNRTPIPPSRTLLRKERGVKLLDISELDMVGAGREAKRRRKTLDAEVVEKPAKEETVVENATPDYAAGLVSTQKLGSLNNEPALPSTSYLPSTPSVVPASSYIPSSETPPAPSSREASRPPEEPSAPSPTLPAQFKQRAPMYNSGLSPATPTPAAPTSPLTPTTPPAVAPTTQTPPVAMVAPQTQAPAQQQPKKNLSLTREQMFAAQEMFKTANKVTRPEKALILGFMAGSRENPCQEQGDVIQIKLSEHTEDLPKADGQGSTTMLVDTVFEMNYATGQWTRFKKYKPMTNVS
Sequence of UniProt Q9Y6C9 (Q9Y6C9 whole entry, looked up): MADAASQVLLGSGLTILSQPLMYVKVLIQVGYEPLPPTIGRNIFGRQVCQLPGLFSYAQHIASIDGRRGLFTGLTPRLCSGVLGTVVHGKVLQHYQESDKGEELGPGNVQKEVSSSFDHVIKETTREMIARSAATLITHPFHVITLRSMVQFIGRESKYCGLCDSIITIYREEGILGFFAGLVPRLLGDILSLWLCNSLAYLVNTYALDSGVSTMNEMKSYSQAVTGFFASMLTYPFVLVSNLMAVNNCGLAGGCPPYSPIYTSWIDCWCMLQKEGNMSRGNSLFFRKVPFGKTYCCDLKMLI
Sequence of UniProt P00480 (P00480 whole entry, looked up): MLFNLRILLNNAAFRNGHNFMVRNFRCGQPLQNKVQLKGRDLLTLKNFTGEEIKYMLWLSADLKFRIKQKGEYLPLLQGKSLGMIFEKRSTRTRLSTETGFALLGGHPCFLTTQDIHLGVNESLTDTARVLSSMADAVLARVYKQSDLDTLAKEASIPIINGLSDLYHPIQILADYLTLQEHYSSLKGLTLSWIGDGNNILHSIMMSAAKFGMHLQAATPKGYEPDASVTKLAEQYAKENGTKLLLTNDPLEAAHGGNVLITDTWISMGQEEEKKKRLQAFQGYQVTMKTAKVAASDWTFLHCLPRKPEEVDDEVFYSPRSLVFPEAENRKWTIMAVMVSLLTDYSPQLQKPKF

Row | Target | log2 fold change (alvocidib) | log2 fold change (Tubastatin A) | log2 fold change [1] | log2 fold change (defactinib) | log2 fold change [2] | log2 fold change (encorafenib) | log2 fold change [3] | log2 fold change (alisertib) | log2 fold change [4] | log2 fold change (gefitinib) | log2 fold change (lapatinib) | log2 fold change (pictilisib) | log2 fold change (crizotinib) | log2 fold change [5] | log2 fold change (duvelisib) | log2 fold change (gandotinib) | log2 fold change (tozasertib) | log2 fold change (doramapimod) | log2 fold change (bafetinib) | log2 fold change [6]
1 | NCKAP1L (UniProt P55160) | -0.033 | -0.043 | 0.198 | 0.009 | 0.063 | 0.058 | -0.223 | 0.022 | -0.025 | -0.059 | 0 | 0 | -0.061 | -0.002 | 0.02 | 0.025 | 0.018 | -0.011 | -0.324 | 0.017
2 | MRPL53 (UniProt Q96EL3) | 0.005 | -0.048 | -0.02 | 0.051 | -0.048 | -0.036 | -0.226 (active) | 0.049 | 0 | -0.048 | 0.022 | -0.004 | 0.031 | 0.079 | 0 | -0.04 | 0.016 | 0.009 | 0.005 | 0.012
3 | MTCH2 (UniProt Q9Y6C9) | -0.032 | -0.046 | 0.043 | -0.003 | 0.047 | -0.01 | 0.043 | 0.013 | -0.062 | -0.007 | -0.023 | -0.018 | -0.059 | -0.144 | -0.011 | 0.142 | -0.028 | 0.024 | -0.04 | 0.022
4 | NAP1L5 (UniProt Q96NT1) | 0.161 | -0.039 | 0.008 | -0.032 | -0.082 | 0.01 | -0.047 | 0.021 | -0.039 | 0.02 | 0.079 | 0.017 | 0.094 | 0.616 (active) | 0.099 | -0.299 | -0.016 | -0.171 | 0.076 | -0.174
5 | NFIC (UniProt P08651) | -0.103 | -0.104 | 0.078 | -0.153 | -0.048 | 0.121 | -0.025 | 0 | -0.025 | 0.117 | -0.004 | 0.109 | 0.007 | -0.361 | -0.002 | 0.237 | 0.035 | 0.139 | -0.038 | 0.003
6 | NUP205 (UniProt Q92621) | -0.02 | -0.078 | 0.012 | 0.015 | -0.003 | 0.016 | -0.081 | 0.008 | 0 | -0.018 | -0.03 | -0.041 | -0.1 | -0.047 | -0.008 | -0.143 | 0.015 | 0.043 | -0.089 | 0.031
7 | OTC (UniProt P00480) | -1.18 (active) | 0.148 | -0.134 | -0.188 | -0.152 | -0.047 | -0.018 | 0.218 | -0.023 | 0.184 | -0.118 | -0.026 | -0.273 | -4.33 (active) | 0.159 | -0.003 | 0.161 | 0.168 | -0.412 | 0.377
8 | MTA3 (UniProt Q9BTC8) | -0.016 | -0.013 | 0.019 | 0.044 | -0.043 | 0.041 | 0.091 | 0.077 | 0.025 | -0.059 | 0.006 | 0.026 | -0.058 | -0.022 | 0.001 | -0.013 | -0.008 | 0.002 | -0.048 | 0.051
9 | NBEAL2 (UniProt Q6ZNJ1) | 0.031 | -0.141 | -0.005 | 0.022 | 0.033 | 0.003 | -0.029 | -0.053 | -0.009 | 0.01 | -0.065 | -0.016 | -0.069 | -0.006 | 0.04 | -0.157 | 0.02 | 0.008 | -0.056 | 0.072
10 | NELFA (UniProt Q9H3P2) | 0.036 | -0.139 | 0.022 | 0.056 | 0.051 | 0 | 0.025 | 0.006 | -0.006 | -0.015 | -0.031 | 0.021 | 0.018 | 0.06 | -0.018 | -0.079 | 0.048 | 0.022 | -0.048 | -0.003
11 | NGLY1 (UniProt Q96IV0) | -0.041 | -0.089 | -0.013 | 0.022 | 0 | -0.009 | 0.111 | 0.002 | 0.001 | -0.044 | -0.017 | -0.002 | -0.058 | 0.038 | -0.001 | -0.053 | -0.025 | -0.013 | -0.048 | 0.04
12 | NCOR1 (UniProt O75376) | -0.028 | -0.027 | 0.018 | 0.06 | 0.021 | 0.015 | -0.007 | 0.01 | 0.018 | -0.019 | 0.046 | -0.028 | 0.018 | 0.031 | -0.022 | -0.03 | -0.009 | -0.034 | -0.028 | 0.006
13 | NUDT4 isoform 2 (UniProt Q9NZJ9) | -0.001 | -0.101 | 0.01 | -0.07 | 0.073 | 0.025 | -0.129 | 0.012 | 0.003 | -0.023 | -0.002 | 0.006 | -0.018 | -0.055 | -0.013 | 0.061 | 0.065 | -0.009 | -0.006 | 0.011
14 | OGT (UniProt O15294) | 0.045 | -0.129 | 0.054 | 0.018 | 0.019 | 0.043 | 0.121 | 0.01 | 0.007 | -0.015 | -0.006 | -0.038 | -0.038 | -0.016 | -0.016 | -0.086 | 0.016 | 0.009 | -0.011 | -0.029
15 | MTOR (UniProt P42345) | -0.054 | -0.118 | -0.038 | 0.01 | -0.025 | 0.016 | 0.014 | 0.006 | 0 | -0.039 | -0.008 | -0.016 | -0.068 | -0.042 | 0.021 | -0.079 | 0.018 | 0.055 | -0.015 | 0.053
16 | MTHFD1, A0A384N5Y3 | 0.036 | -0.076 | -0.01 | 0.03 | 0.002 | -0.016 | 0.145 | -0.007 | -0.012 | -0.025 | -0.008 | -0.003 | -0.064 | 0.04 | 0.015 | -0.087 | 0.028 | 0.043 | -0.041 | -0.025
